Measurements as given in the supplement of paper PMC3545927.
The other results are listed elsewhere or left out. How many sequences the whole screen found active is unknown.

Molecular target: furin, P09958
Experiment: furin cleavage Z-score vs untreated control; higher = more cleavage, active = 3.5 or more, inactive = 1 or less, 8 variable residues between constant flanks
Method in brief: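 To give the cleavage Z-score, log read counts were set against furin-free reactions, lowess-adjusted and scaled by median absolute deviation. These counts came from PCR adapter-tagged, sequenced DNA released when purified furin cut 8-mer peptides fused to a cDNA oligonucleotide and held on magnetic beads by their N-terminus. Digests were 0.01 ml, 1:10 enzyme:substrate, in 50 mM HEPES pH 7.5 with CaCl2 and NaCl, for 7.5, 15 or 30 min.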

Sequence of furin, P09958 (P09958 whole entry): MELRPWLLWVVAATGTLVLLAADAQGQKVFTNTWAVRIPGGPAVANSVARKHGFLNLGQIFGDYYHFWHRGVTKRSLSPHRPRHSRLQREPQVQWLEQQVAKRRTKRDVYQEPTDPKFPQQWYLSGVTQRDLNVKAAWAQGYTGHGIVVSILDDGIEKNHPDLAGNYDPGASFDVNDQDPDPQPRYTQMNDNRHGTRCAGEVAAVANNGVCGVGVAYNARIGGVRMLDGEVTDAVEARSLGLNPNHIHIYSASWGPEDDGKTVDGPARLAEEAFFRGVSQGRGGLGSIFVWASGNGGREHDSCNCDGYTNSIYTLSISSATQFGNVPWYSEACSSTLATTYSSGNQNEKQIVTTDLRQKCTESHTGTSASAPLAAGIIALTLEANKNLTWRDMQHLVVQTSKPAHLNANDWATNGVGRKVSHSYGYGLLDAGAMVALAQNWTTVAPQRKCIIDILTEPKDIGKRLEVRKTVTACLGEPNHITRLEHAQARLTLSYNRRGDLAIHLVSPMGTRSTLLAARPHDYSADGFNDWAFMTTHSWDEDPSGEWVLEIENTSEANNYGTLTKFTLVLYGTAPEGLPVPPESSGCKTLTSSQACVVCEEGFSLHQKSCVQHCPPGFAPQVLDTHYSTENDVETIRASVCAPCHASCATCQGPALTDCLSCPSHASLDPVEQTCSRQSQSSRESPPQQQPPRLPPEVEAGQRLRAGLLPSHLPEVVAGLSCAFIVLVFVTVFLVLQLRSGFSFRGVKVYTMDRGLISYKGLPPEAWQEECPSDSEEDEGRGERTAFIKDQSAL

Row | Sequence | furin cleavage Z-score (7.5 min) | furin cleavage Z-score (15 min) | furin cleavage Z-score (30 min)
1 | CAVVCCSMLYAGNASASA [HC2065] | -0.464 (inactive) | -0.469 (inactive) | -1.46 (inactive)
2 | CATFPINAYTAGNASASA [HC1190] | -0.0204 (inactive) | -1.04 (inactive) | -0.568 (inactive)
3 | CARAPRSPRAAGNASASA [FS-3183] | 9.2 (active) | 8.63 (active) | 8.05 (active)
4 | CARSRRSQINAGNASASA [FS-2383] | 1.8 | 3.75 (active) | 2.57
5 | CARSGRSIINAGNASASA [FS-3080] | -0.514 (inactive) | 0.929 (inactive) | 1.74
6 | CARSRRSPRAAGNASASA [FS-1794] | 11.3 (active) | 13.6 (active) | 9.99 (active)
7 | CARAPRSKVPAGNASASA [FS-2251] | 0.556 (inactive) | 0.0997 (inactive) | 1.62
8 | CARSRRSAFHAGNASASA [FS-2819] | 8.26 (active) | 9.19 (active) | 8.92 (active)
9 | CARSLRSQIRAGNASASA [FS-2309] | 0.116 (inactive) | -1.95 (inactive) | 0.712 (inactive)
10 | CARSRRSYSCAGNASASA [FS-3238] | 0.584 (inactive) | 1.19 | 2.38
11 | CARAPRDSDAAGNASASA [FS-2546] | -0.983 (inactive) | 0.168 (inactive) | 0.352 (inactive)
12 | CATGWLAGLFAGNASASA [HC378] | 1 | 1.08 | 0.703 (inactive)
13 | CATTPCSGSCAGNASASA [HC1940] | -1.36 (inactive) | -1.27 (inactive) | -2.07 (inactive)
14 | CAVQLINTNGAGNASASA [HC366] | 0.569 (inactive) | -1.46 (inactive) | 0.762 (inactive)
15 | CARTVVLTESAGNASASA [HC1326] | 0.659 (inactive) | 0.273 (inactive) | -0.545 (inactive)
16 | CAQPARIGRAAGNASASA [FS-1152] | 5.34 (active) | 7.28 (active) | 7.16 (active)
17 | CATPSRAGRAAGNASASA [FS-99] | 3.27 | 3.92 (active) | 2.86
18 | CATPSRCVRIAGNASASA [FS-203] | 0.645 (inactive) | -1.67 (inactive) | -0.417 (inactive)
19 | CAAASLRAFTAGNASASA [HC1537] | -0.944 (inactive) | -0.499 (inactive) | -0.478 (inactive)
20 | CATPSRMIRTAGNASASA [FS-1425] | 4.04 (active) | 5.44 (active) | 5.33 (active)
21 | CAQKLETFWAAGNASASA [HC1038] | 2.24 | -0.183 (inactive) | -1.19 (inactive)

Row | Sequence | furin cleavage Z-score (7.5 min) | furin cleavage Z-score (15 min) | furin cleavage Z-score (30 min)
22 | CALLARGGRAAGNASASA [HC1626] | 3.15 | 3.33 | 3.52 (active)
23 | CAQKKRGGPAAGNASASA [WN3] | 0.322 (inactive) | -1.02 (inactive) | 0.637 (inactive)
24 | CAMGECSQHLAGNASASA [HC1696] | 2.31 | 0.612 (inactive) | 1.45
25 | CAVVCCGMSYAGNASASA [HC102] | -1.2 (inactive) | -0.443 (inactive) | -0.831 (inactive)
26 | CAGACYSIEPAGNASASA [HC1595] | -0.464 (inactive) | -0.533 (inactive) | -1.27 (inactive)
27 | CADVMEECSQAGNASASA [HC1810] | 0.0621 (inactive) | 0.463 (inactive) | -0.158 (inactive)
28 | CAEVVTSDWVAGNASASA [HC2211] | -1.36 (inactive) | -1.03 (inactive) | -1.22 (inactive)
29 | CAFLLALLSCAGNASASA [HC249] | -0.759 (inactive) | -1.73 (inactive) | -0.995 (inactive)
30 | CAHAVGIFRAAGNASASA [HC748] | -0.783 (inactive) | -0.538 (inactive) | 0.453 (inactive)
31 | CAHANRTGRAAGNASASA [FS-130] | 3.34 | 5.9 (active) | 5.93 (active)
32 | CAVVCCSPSYAGNASASA [HC2059] | 0.343 (inactive) | 0.71 (inactive) | -0.572 (inactive)
33 | CANTNGSWHLAGNASASA [HC368] | -0.455 (inactive) | 0.77 (inactive) | -0.519 (inactive)
34 | CARRQPIPKAAGNASASA [HC191] | -0.467 (inactive) | -0.696 (inactive) | -2.34 (inactive)
35 | CARDPRAAIQAGNASASA [FS-2905] | -0.00694 (inactive) | -0.144 (inactive) | 0.0435 (inactive)
36 | CARRGRPGLKAGNASASA [FS-2066] | -0.499 (inactive) | -1.08 (inactive) | -0.201 (inactive)
37 | CAEDAASLRAAGNASASA [HC1536] | 1.18 | 0.0869 (inactive) | 0.0662 (inactive)
38 | CARRKRYAEHAGNASASA [FS-3056] | 8.67 (active) | 11.2 (active) | 9.71 (active)
39 | CARKARWLRAAGNASASA [FS-2262] | 8.22 (active) | 9.39 (active) | 8.11 (active)
40 | CARRGRAGSDAGNASASA [FS-2065] | -0.603 (inactive) | -0.507 (inactive) | -0.432 (inactive)
41 | CARRGRAARHAGNASASA [FS-1609] | 7.16 (active) | 6.27 (active) | 7.79 (active)
42 | CARKARYAIQAGNASASA [FS-1901] | 1.15 | 3.07 | 5.59 (active)
